Reference: ChEMBL document CHEMBL3988442, “University of Dundee, Small-Polar-MMV Screening Library” (2021)
The campaign covered roughly 48,000 compounds. About 13,000 (27%) showed an effect of 50% or more. The list shows a part of the results.

Each compound was assayed on Wolbachia pipientis (assay: Anti-Wolbachia Cell-Based Screen). Details: 5 µM.
Assay type: functional
Parameters: scale not given: in the data most compounds retested in dose-response had high values

| Structure (SMILES) | Percent Effect |
| --- | --- |
| CCc1cc(NC(C)(C)C)nc(N2CCOCC2)n1 | -8.862% |
| Cc1ncccc1C(=O)Nc1ccc2ccn(CCN(C)C)c2c1 | -6.665% |
| COc1cccc2c1OCC(NCc1cnn(-c3ccccc3)c1)C2 (stereo not drawn) | -6.454% |
| Cc1nc(NC(=O)NCc2nc3cccc(C)c3n2C)oc1C | 43.9% |
| Cc1ccc(-c2c(C(=O)NC3CCN(C)CC3)csc2C)cc1 | 4.532% |
| CCOC(=O)C1CC2(CCOCC2)N2CCC(=O)N12 (stereo not drawn) | 102.8% |
| CC(C)C1CN(C(=O)c2nccnc2N)CCS1 (stereo not drawn) | -3.274% |
| CCN(Cc1cccc(C(N)=O)c1)c1ccccc1 | 7.168% |
| CCN1CC(C(=O)NC(C)(C)C(=O)OC)CC1=O (stereo not drawn) | 77.38% |
| CSCc1ccc(N2CCC(C(O)Cc3ccccc3)CC2)nc1 (stereo not drawn) | 26.16% |
| O=C1NCCN1C1CCN(Cc2nc(-c3ccccc3)no2)CC1 | 96.78% |
| COCCN1CCN(CC(=O)N(C)Cc2ccccc2)CC1C (stereo not drawn) | 2.857% |
| CN(C)C(=O)c1noc2c1CN(C(=O)CCCN1CCCCC1)CC2 | -13.23% |
| Cc1nc(N2CCC(C(O)c3nccn3C)CC2)c2cccnc2n1 (stereo not drawn) | -5.3% |
| CC(NC(=O)NCc1ccccc1Cl)c1ccccn1 (stereo not drawn) | 111.7% |
| NC(=O)COc1cccc(C(=O)N2CCCC(n3cccn3)C2)c1 (stereo not drawn) | -6.954% |
| COc1c(C2CCCN2Cc2nc(-c3ccco3)no2)c(C)nn1C (stereo not drawn) | 131.1% |
| CCN(C(=O)c1cc(C)nc2ccccc12)C1CC(=O)NC1=O (stereo not drawn) | 9.266% |
| NC(=O)C1CN(C(=O)c2ccc(F)cc2)CCN1CCc1ccccc1 (stereo not drawn) | 127.4% |
| CC1CCCCN1C(=O)c1ccc(Br)s1 (stereo not drawn) | 10.55% |
| c1ccc2sc(N3CCCC(Cn4cncn4)C3)nc2c1 (stereo not drawn) | 2.326% |
| CCCN1C[C@H]2CC[C@@H]1CN(Cc1ccc(Cn3cccn3)cc1)C2 | -13.63% |
| Cc1nnsc1C(=O)N1CCN(C(=O)C2CCC2)[C@@H]2CS(=O)(=O)C[C@@H]21 | 2.369% |
| COCc1nc(CN2CCOC(CNc3cccnn3)C2)cs1 (stereo not drawn) | 82.18% |
| COCC1CN(S(=O)(=O)c2cccs2)Cc2ncnn2C1 (stereo not drawn) | -4.986% |
| CCc1ccc2c(C3CN(C(C)=O)C3)ncn2c1 | -3.623% |

| Structure (SMILES) | Percent Effect |
| --- | --- |
| CCc1noc(CN(C)C(=O)c2ccccc2-c2ncn[nH]2)n1 | -19% |
| Cc1ccoc1C(=O)NC1CCN(C(=O)Nc2ccccn2)CC1 | 143.8% |
| CC(C)c1nc(CN(C)C(=O)CCS(=O)(=O)c2ccccc2)no1 | -0.5439% |
| Cc1nc(N2CCCC2)nc2c1CN(C(=O)NC(C)C)CC2 | 102.9% |
| CC(c1nccs1)n1cc(-c2cc(CN3CCCCC3)cs2)nn1 (stereo not drawn) | 17.2% |
| CC(C)CN1C[C@H]2CCN(c3ncccn3)CC[C@H]2S1(=O)=O.O=C(O)C(F)(F)F | -7.419% |
| CCCOc1ccc(CNc2cncc(-n3cccn3)n2)cc1 | 92.88% |
| CN(C)CCN(C)c1nc(CCc2ccccc2)nc2c1cnn2C | 4.899% |
| CC(=O)NC1CCCN(C(=O)NCc2cc[nH]n2)C1 (stereo not drawn) | 125.6% |
| CC[C@@]1(O)CCN(C(=O)CN(C)Cc2ccc(F)cc2)C[C@H]1O | -15.44% |
| Cc1cnc(NC(=O)c2cccc(CN(C)Cc3snnc3C)c2)s1 | -4.019% |
| NC(=O)CN(C(=O)Cc1ccc(C(F)(F)F)cc1)C1CCCC1 | 1.7% |
| NC(=O)c1ccc(N2CCN(Cc3cccc4nsnc34)CC2)nc1 | -18.45% |
| Cc1ccc(CN2CCOCC2)cc1NC(=O)c1ccsc1 | -4.906% |
| CN(Cc1ccsc1)Cc1nc(-c2ccncc2)no1 | -1.44% |
| Cc1nc(C)n(C2CCCN(C(=O)CCOC(C)C)C2)n1 (stereo not drawn) | 104.7% |
| Cc1cc(C)n(C2CCCN(C(=O)CCOc3cccc(F)c3)C2)n1 (stereo not drawn) | 118.8% |
| CCc1noc(C(C)N2CCN(c3ncnc4sccc34)CC2)n1 (stereo not drawn) | -87.61% |
| CCC(=O)N1CCN(CCn2cccn2)c2ncccc2C1.O=C(O)C(F)(F)F | 88.49% |
| CCOCCN1CCN(CCCc2nnnn2-c2ccccc2)CC1 | -8.911% |
| CCS(=O)(=O)c1ccc2oc([C@H]3CCN(Cc4ccccc4)C3)nc2c1 | -9.259% |
| COCCN1C(=O)C2(CCC(C(=O)Nc3ccccn3)CC2)N=C1C (stereo not drawn) | 12.9% |
| CCn1cc(Cn2cc(-c3cccc(C(C)N(C)C)c3)nn2)cn1 (stereo not drawn) | -0.05647% |
| COc1ccc(CN(C)c2nccc(-c3cn(C)nc3C)n2)cc1 | -45.72% |
| O=S(=O)(Nc1cnn(C2CCOCC2)c1)c1ccc(F)c(F)c1 | -11.58% |
| CSC(C)Cc1c(-c2ccccc2)ncn1CCCNc1cccnc1 (stereo not drawn) | -5.851% |

| Structure (SMILES) | Percent Effect |
| --- | --- |
| Cc1csc(CN2CCC[C@]3(C[C@H](OCC4CC4)CO3)C2)n1 | 94.91% |
| COc1cc(N2CCC3(CC2)CN(C)C(=O)CO3)ncn1 | 113.9% |
| COCC(=O)N1CCC2(CC(=O)N(c3cccc(F)c3)C2)C1 (stereo not drawn) | -16.31% |
| CCNC(=O)C1(Cc2cc(-c3ccccc3)no2)CCCN(C(C)C)C1 (stereo not drawn) | 86.79% |
| NC(=O)c1cn[nH]c1C1CCCN1C(=O)c1ccccc1 (stereo not drawn) | 135.8% |
| Cc1cccc(N2CCN(CCC(=O)NCc3cccnc3)CC2)c1 | 6.039% |
| Cc1nc(CN2CCN(Cc3ccoc3)Cc3cccnc32)cs1.O=C(O)C(F)(F)F.O=C(O)C(F)(F)F.O=C(O)C(F)(F)F | 3.214% |
| Cc1nc(-c2cc(Cl)c3c(c2)CC(CN)O3)c[nH]1 (stereo not drawn) | 12.8% |
| COc1c(CNC2CCOc3ccccc32)c(C)nn1C (stereo not drawn) | -8.703% |
| CO[C@H]1CCN(c2ncccn2)[C@H]1Cc1ccccc1 | 1.779% |
| CCOCCn1nc(C)cc1C(=O)N1CCN(C(C)C)C(CC)C1 (stereo not drawn) | 12.32% |
| CCC(C(=O)NC)N(c1cccc(C)c1)S(C)(=O)=O (stereo not drawn) | 11.36% |
| CNC(=O)C1Cc2ccccc2CN1CCC#N (stereo not drawn) | -3.828% |
| Cc1nc[nH]c1-c1nnc(SCC(=O)O)n1-c1ccccc1C(F)(F)F | -17.22% |
| CC(Oc1ccc(F)cc1F)C(=O)N1CCC2(CCCO2)CC1 (stereo not drawn) | -4.107% |
| CC(C)=CCN1CCN(C(=O)c2snnc2C)[C@H]2CS(=O)(=O)C[C@H]21 | -1.087% |
| COCCNS(=O)(=O)c1cccc2c1CN(C(=O)c1ccoc1)CC2 | -4.296% |
| c1cnn(CC2CN(Cc3nc(-c4ccsc4)no3)CCO2)c1 (stereo not drawn) | -8.782% |
| Cc1nc2c(c(NCc3nc4ccccc4s3)n1)CCNCC2 | 4.643% |
| Cn1ccc2c(C(=O)NCCCS(C)(=O)=O)cccc21 | -9.064% |
| Cc1csc(CN2CCC[C@]3(C[C@@H](OCC4CC4)CO3)C2)n1.O=C(O)C(F)(F)F | 105.3% |
| N#CCCn1nc(C(F)(F)F)c2c1CCCC2 | 118.8% |
| Cc1ccc(CNC(=O)NCCCn2nc3ccccn3c2=O)s1 | 0.9307% |
| Cc1ccc2nc(C)c(C)c(C(=O)N3CCS(=O)(=O)CC3)c2c1 | 7.171% |
| COc1cc(/C=C/c2ncc(C(=O)O)s2)cc(Cl)c1OC | 96.03% |
| CC(C)c1ccc(O)c(C(=O)NCc2nncn2C)c1 | -11.21% |

| Structure (SMILES) | Percent Effect |
| --- | --- |
| Cc1cc(-c2nc(C3(NC(=O)OC(C)(C)C)CCC3)no2)on1 | 26.17% |
| CCc1nnsc1C(=O)NC(CC(C)C)C(=O)OC (stereo not drawn) | -4.538% |
| Cc1ccc(-c2n[nH]cc2CNCC2CCN(CC(C)O)CC2)cc1 (stereo not drawn) | 92.7% |
| O=C(O)C(F)(F)F.c1csc(CN2CCO[C@H]3[C@H](OCC4CCCC4)CC[C@@H]32)n1 | -7.308% |
| CCOc1ccc(C(=O)NCc2ccnc(N3CCN(C)CC3)c2)cn1 | 4.898% |
| CC1(C)[C@H]2CC=C(CN3CCCn4nc(C(=O)O)cc4C3)[C@@H]1C2 | -7.582% |
| CC(C)c1nnc2n1CCN(CC(=O)N1CCc3ccccc3C1)C2 | 2.244% |
| CC(NC(=O)CCc1nc(-c2nnc[nH]2)no1)c1ccc(F)cc1F (stereo not drawn) | 1.12% |
| O=C(NCCCNC(=O)c1cccc(O)c1)Nc1ccc(Cl)cc1 | 112% |
| Cn1ccnc1COc1ccc(COC(=O)C2CCCO2)cc1 (stereo not drawn) | 0.9583% |
| CN(Cc1cn2c(n1)CN(C1CCOCC1)CC2)Cc1ccco1.O=C(O)C(F)(F)F.O=C(O)C(F)(F)F | 4.973% |
| COc1cc2c(cc1OC)S(=O)(=O)N(Cc1ccc(C)cc1)C2=O | -15.41% |
| CC(=O)NC1CCc2ccc(S(=O)(=O)NCc3ncccc3C)cc21 (stereo not drawn) | 37.01% |
| O=C(CSCC1CC1)N1CCCC(c2nccn2Cc2cccnc2)C1 (stereo not drawn) | -14.92% |
| CN1CCCN(c2nc(C3CC3)ns2)CC1 | -64.99% |
| CC(=O)N1N=C(c2cccs2)OC1C(=O)Nc1ccccc1 (stereo not drawn) | 103.8% |
| O=C(O)c1csc(S(=O)(=O)Nc2cccc(OCC(F)(F)F)c2)c1 | 12.1% |
| O=C1CCC(c2nc(C3CCN(C(=O)Cc4cccs4)CC3)no2)N1 (stereo not drawn) | 131.4% |
| CCOc1ccc(C(=O)NC2CCN(c3ncccn3)CC2)cc1C | 5.908% |
| COC(=O)CCc1c(C)nn(-c2nc(C)cc(=O)[nH]2)c1C | 2.472% |
| CC(c1nc(C(C)(C)C)no1)N1CCN(c2ccc(C#N)cn2)CC1 (stereo not drawn) | 105.6% |
| CCc1noc(CN(Cc2ccc3c(c2)OCO3)C2CCCC2)n1 | 130.5% |
| Cc1cc(C)n(C2CN(c3nc(N)nc4c3CCCC4)C2)n1 | 12.27% |
| O=C(NC1CC1)[C@@H]1C[C@@H]2CCN(Cc3ccoc3)C[C@@H]2O1.O=C(O)C(F)(F)F | 102.1% |
| O=C(CCNC(=O)C1CCCC1)NCc1cccnc1-n1cncn1 | -1.584% |
